Compounds with a hit are over-represented: about 1.8% of the library has one in this group of screens.
LYPLA2 counter: LYPLA2 inhibitors, primary screen, counter-screen for PME1 inhibitor project, biochemical, fluorescence polarization, FP-Rh probe ABPP; Acyl-protein thioesterase 2 (Homo sapiens), O95372; recombinant LYPLA2; inhibition, % at 5.9 µM; hit rate 0.38% among 320,000; AID 2177, 2009;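 active = inhibition above the screen-wide mean plus 3 SD, limit set per campaign, cut at about 26% in these data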;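 also: 0% = LYPLA2 with DMSO and 100% = wells lacking LYPLA2 enzyme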
Target sequence (O95372 whole entry, looked up): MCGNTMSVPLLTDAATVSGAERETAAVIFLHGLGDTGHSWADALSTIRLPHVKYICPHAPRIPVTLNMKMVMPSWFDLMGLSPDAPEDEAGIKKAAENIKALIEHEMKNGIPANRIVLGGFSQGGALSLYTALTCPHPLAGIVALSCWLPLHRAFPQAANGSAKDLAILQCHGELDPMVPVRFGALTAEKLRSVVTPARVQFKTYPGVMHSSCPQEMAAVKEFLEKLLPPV
PME-1 primary: PME-1 inhibitors via competitive probe labeling, primary screen, biochemical, fluorescence polarization, FP-Rh probe, HTS; recombinant PME-1; inhibition, % at 5.9 µM; hit rate 0.53% among 320,000;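 active = inhibition above the campaign mean of all compounds plus 3 SD, cut at about 26% in these data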;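 also: competitive labeling of PME-1 active site by serine hydrolase directed probe; 0% = PME-1 with DMSO and 100% = wells lacking PME-1 enzyme; inhibitors block probe labeling so polarization falls and inhibition rises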
PAD4 FP inh: human PAD4 inhibitors, primary screen, biochemical, fluorescence polarization, 1536-well format. AID 485272, 2010. hit rate 0.41% among 330,000. inhibition, % at 6.36 µM. Protein-arginine deiminase type-4 (Homo sapiens), Q9UM07. recombinant PAD4, RCA probe fluorescence polarization;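 active = percent inhibition above a cutoff equal to the mean of all tested compounds plus 3 SD, cut at about 15% in these data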;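 also: 0% = PAD4 with RCA probe and DMSO and 100% = probe without PAD4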
LYPLA1 counter: LYPLA1 inhibitors, primary screen, counter-screen for PME1 inhibitor project, biochemical, fluorescence polarization, FP-Rh probe ABPP. Acyl-protein thioesterase 1 (Homo sapiens), O75608. recombinant LYPLA1. inhibition, % at 5.9 µM. hit rate 0.16% among 320,000. AID 2174, 2009;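 active = inhibition above the mean of all tested compounds plus 3 SD, set per campaign, cut at about 14% in these data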;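 also: inhibitors block serine hydrolase probe labeling of LYPLA1 so polarization falls; 0% = enzyme with DMSO and 100% = wells lacking LYPLA1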
Target sequence (O75608 whole entry, looked up): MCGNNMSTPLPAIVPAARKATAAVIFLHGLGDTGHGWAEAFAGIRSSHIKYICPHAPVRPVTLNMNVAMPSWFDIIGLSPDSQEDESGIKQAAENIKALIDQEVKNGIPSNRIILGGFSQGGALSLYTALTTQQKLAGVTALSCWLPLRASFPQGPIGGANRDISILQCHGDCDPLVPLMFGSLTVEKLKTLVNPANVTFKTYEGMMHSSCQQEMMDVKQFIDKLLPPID
GSTO1 inh: inhibitors of recombinant GSTO1, primary screen, counter-screen for RBBP9 inhibitor project, biochemical, fluorescence polarization | Glutathione S-transferase omega-1 (Homo sapiens), P78417 | activity-based probe fluorescence polarization | inhibition, % at 5.96 µM | hit rate 1.1% among 300,000 | AID 1974, 2009;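 active = inhibition above the campaign mean inhibition plus 3 SD, cut at about 35% in these data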;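 also: 0% = GSTO1-1 with DMSO and 100% = wells lacking GSTO1-1 enzyme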
Target sequence (P78417 whole entry, looked up): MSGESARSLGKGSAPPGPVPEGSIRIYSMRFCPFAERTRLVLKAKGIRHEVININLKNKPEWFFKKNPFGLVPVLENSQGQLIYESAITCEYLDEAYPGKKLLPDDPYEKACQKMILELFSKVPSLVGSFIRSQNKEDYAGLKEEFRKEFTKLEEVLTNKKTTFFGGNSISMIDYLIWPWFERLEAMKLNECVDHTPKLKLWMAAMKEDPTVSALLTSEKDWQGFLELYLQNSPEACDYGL
Fam108B inh: mouse Fam108B serine hydrolase inhibitors, primary screen, counter-screen for RBBP9 inhibitor project, biochemical, fluorescence polarization; recombinant Fam108B, FP-Rh probe fluorescence polarization; inhibition, % at 9.51 µM; hit rate 0.33% among 300,000;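 active = inhibition above the screen mean inhibition plus 3 SD, computed separately per campaign, cut at about 18% in these data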;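 also: inhibitors lower polarization as less probe binds the enzyme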
An asterisk follows results filed as active; nt = no result shown.

SMILES | LYPLA2 counter | PME-1 primary | PAD4 FP inh | LYPLA1 counter | GSTO1 inh | Fam108B inh
CSCCC(NC(=O)c1ccccc1Cl)C(=O)N1CCN(C(c2ccccc2)c2ccccc2)CC1 (stereo unspecified) | -3.3 | 0.0 | -3.2 | 2.9 | -5.7 | -6.7
C=CCNC1=C(Cl)C(=O)c2ccccc2C1=O | 3.4 | -3.1 | -0.6 | 1.7 | 67.8* | -1.1
CC(C)(C)OC(=O)NCCCCC1=CC2=CC(=O)C(C)(OC(=O)c3ccco3)C(=O)C2=CO1 (stereo unspecified) | -7.5 | 2.2 | -1.9 | 1.8 | 40.9* | -1.2
O=C(Nc1ncccc1O)c1ccc(S(=O)(=O)Nc2ccccc2)cc1 | 1.2 | -4.8 | -4.5 | 0.4 | 0.2 | 3.5
COc1ccc(N=CC2=C(Nc3ccc(OC)cc3)c3c(C)nn(-c4ccccn4)c3CC2)cc1 | 49.2* | 57.4* | 80.7* | 49.9* | 84.1* | 47.3*
O=C(CNc1ccc2ccccc2c1)N/N=C/c1ccc(OC(=O)/C=C/c2ccco2)cc1 | 22.3 | 30.2* | 3.5 | -2.6 | 1.4 | 15.8
COc1ccc(CNC(=O)CSc2nc3[nH]ncc3c(=O)n2-c2ccccc2Br)cc1 | 5.9 | 1.7 | -2.4 | 2.4 | 42.1* | 4.5
CC(=O)c1ccc(NC(=O)CC2Nc3cccc4cccc(c34)NC2=O)cc1 (stereo unspecified) | -3.2 | 11.5 | -8.5 | -5.7 | 41.0* | 7.3
CC[C@]12c3[nH]c4ccc(OC)cc4c3CCN1C(=O)C(CC(=O)NCCCN(C)C)C[C@@H]2C(=O)N1CCN(C(=O)c2ccco2)CC1 (stereo partly specified) | nt | nt | 4.3 | nt | nt | nt
COc1ccc2[nH]cc(CCNC(=O)CCC3CCCCC3)c2c1 | -0.4 | -7.4 | -3.2 | -3.9 | 3.8 | -3.6
Cc1cc(C(=O)COC(=O)C(C)NC(N)=O)c(C)n1Cc1ccco1 (stereo unspecified) | 4.0 | -8.8 | -2.3 | 0.1 | 18.9 | 2.1
CCOc1c(O)ccc(/C=C2\SC(=S)NC2=O)c1[N+](=O)[O-] | -3.0 | -2.2 | -17.0 | -1.0 | 56.4* | 10.0
Cc1ccc(NC(=O)COC(=O)c2cccc3c2C(=O)c2ccccc2C3=O)c(C)c1 | -1.2 | 85.5* | 5.1 | -2.5 | 2.5 | 5.3
Cc1ccc(NS(=O)(=O)c2ccc3c(c2)C(=O)c2ccccc2C3=O)c(C)c1 | 3.8 | 31.7* | 4.4 | -6.5 | 9.9 | 8.9
Cc1cccc(NC(=S)NCc2cccn2C)c1 | 0.2 | -2.8 | 2.4 | 1.4 | 37.5* | 4.5
Cc1ccc(C)c(N(C(=O)CS(=O)CC(=O)Nc2ccc3c(c2)OCO3)C(C)C(=O)NC2CCCC2)c1 (stereo unspecified) | 9.6 | 6.4 | 2.6 | -2.3 | 3.2 | 0.1
N#Cc1c(N)n(CCOC(=O)c2cccc([N+](=O)[O-])c2)c2nc3ccccc3nc12 | -1.3 | 31.1* | 1.3 | -0.7 | 19.7 | 0.0
CC(=O)OC1=C(O)C(=O)c2ccccc2C1=O | 3.5 | -3.1 | -2.6 | -1.1 | 59.3* | -1.0
Cc1ccc(C)c(OCC(O)CN2CCN(CCN3C(=O)c4cccc5cccc(c45)C3=O)CC2)c1 (stereo unspecified) | 53.5* | -2.6 | -2.2 | -0.2 | -0.2 | -1.4
O=C(N/N=C/c1sc(N2CCOCC2)nc1-c1ccccc1)c1ccccc1O | -8.6 | 51.0* | -3.1 | -4.1 | -2.8 | 14.7
O=C(NCc1cn2ccsc2n1)c1cccs1 | -0.3 | -5.5 | -2.6 | 4.0 | -2.5 | -2.1
O=C(CSc1nnc(-c2ccco2)o1)c1ccccc1 | 1.1 | 7.3 | -3.8 | -1.2 | 18.1 | -2.2
COc1ccc(C(CC(=O)O)NC(=O)COc2cc(C)ccc2C)cc1OC (stereo unspecified) | -9.3 | -1.0 | -5.6 | -2.6 | -3.2 | 1.5
CN1C(=O)N(CC(=O)NCc2ccc(Cl)cc2Cl)C(=O)C12CCCCC2 | -3.9 | 6.2 | -3.6 | 0.2 | nt | nt
CC(=O)Nc1ccc(NC(=O)CCC(=O)OCC(=O)c2cccc([N+](=O)[O-])c2)cc1 | -4.0 | 0.1 | 2.1 | -3.2 | 8.8 | 4.3
SMILES | LYPLA2 counter | PME-1 primary | PAD4 FP inh | LYPLA1 counter | GSTO1 inh | Fam108B inh
COc1cc([C@H]2c3c(cc(OC)c(O)c3OC)C[C@@H](CO)[C@@H]2CO[C@@H]2O[C@H](CO)[C@@H](O)[C@H](O)[C@H]2O)cc(OC)c1O | -0.1 | -5.1 | -0.9 | 0.5 | 4.5 | 1.2
CCOC(=O)c1c(C2CC2)csc1NC(=O)COC(=O)CCS(=O)(=O)c1ccc(C)cc1 | -1.7 | 0.7 | 0.0 | -0.9 | 37.4* | -4.2
CCOc1ccc(NC(=O)C(c2ccccn2)N(C(=O)CCl)c2ccc(OC)cc2)cc1 (stereo unspecified) | -4.9 | 3.5 | -9.3 | 3.7 | 35.6* | 2.3
Cc1cc(C(=O)N/N=C2\CC(=O)c3ccccc32)c(C)n1-c1ccc(F)cc1 | 6.4 | 9.9 | -4.7 | -3.9 | 54.6* | 6.2
COc1ccc(/C=C/c2ccncc2)cc1 | 0.5 | -1.8 | 0.8 | -1.5 | -3.1 | 2.1
O=C(C[C@@H]1C/C=C\CC[C@H](Cc2ccc(F)cc2)C(=O)OC[C@@H](Cc2ccccc2)NC1=O)NCCO | nt | nt | -3.2 | nt | nt | nt
CCCCCCOc1ccc(N2C(=O)CC(N(CCc3ccc(S(N)(=O)=O)cc3)C(C)=O)C2=O)cc1 (stereo unspecified) | 1.1 | -3.1 | 0.2 | -1.5 | -7.5 | -7.3
CCC1Oc2ccccc2N(CC(=O)NCc2cccs2)C1=O (stereo unspecified) | 15.0 | 5.0 | 1.2 | 2.4 | 37.3* | -2.7
CCc1ccc(NC(=O)C(=O)NCCN2CCN(C(=O)c3ccco3)CC2)cc1 | 3.1 | -3.3 | -9.2 | 2.7 | -9.1 | -6.0
O=C(OCC(=O)N1CCCC1)c1cc([N+](=O)[O-])ccc1Cl | 1.8 | -4.0 | -0.7 | 1.8 | 16.0 | 1.3
O=C(CCNc1cccc(F)c1)c1cccc([N+](=O)[O-])c1 | 5.0 | -3.4 | -2.4 | 0.0 | -3.0 | -3.5
Nc1cc(N)cc(-c2nc3ccccc3[nH]2)c1 | -9.5 | 32.2* | -8.6 | -9.2 | -6.7 | 17.4
CCOc1cc(/C=N/NC(=O)c2cc(C)n(-c3ccc(F)cc3)c2C)ccc1O | 1.0 | 17.5 | -0.1 | -3.7 | 22.5 | 4.5
COc1ccc(C2=CC3=C(Br)C(=O)C(C)(OC(=O)c4ccc(Cl)nc4)C(=O)C3=CO2)cc1 (stereo unspecified) | -0.1 | 0.4 | -6.5 | -1.2 | 21.0 | 5.5
O=C(O)c1cccc(NC(=S)NC(=O)c2ccc(-c3ccc(Cl)cc3)o2)c1 | 28.2* | -23.4 | -0.9 | -2.7 | 14.3 | -9.4
O=C(O)c1ccccc1Nc1cccc(OCc2ccc3ccccc3n2)c1 | 9.2 | 29.8* | 3.0 | -1.1 | 6.6 | 4.9
COc1ccc(NC(=O)c2c[nH]n3c(=O)cc(C4CCN(C(=O)OC(C)(C)C)CC4)nc23)cc1Cl | -3.3 | 32.8* | -2.8 | 0.5 | -3.9 | 4.7
CCCOc1ccc(/C=N/NC(=S)Nc2ccccc2[N+](=O)[O-])c(O)c1 | -7.2 | 30.4* | -2.6 | -7.4 | -27.5 | 1.8
Cc1ccc(OCC(=O)N/N=C/c2cc([N+](=O)[O-])ccc2N2CCCCC2)cc1 | 4.8 | 6.8 | -3.5 | 3.9 | 1.8 | -3.5
O=C(O)CCN1C(=O)/C(=C\c2cccc(OCC(=O)Nc3ccc(Cl)cc3)c2)SC1=S | 1.0 | 10.6 | -12.1 | -8.9 | -66.5 | -8.7
Cc1ccc(NC(=O)COc2cccc(/C=C3\SC(=S)N(CCC(=O)O)C3=O)c2)cc1Cl | 8.6 | 32.5* | -9.9 | -3.4 | -30.4 | -5.3

Bioassay records as filed in PubChem BioAssay.
